# Assay results as given in PubChem BioAssay (NCATS).
# Where “and” joins values, the source holds several entries; their conditions need not be identical. Equal entries are not always repeated. A number with no mark means an inactive call. Results filed as inconclusive are left out. A call without a number means that no potency is given here. Calls of active or inactive are those of the source. The call rests on the fitted dose curve; in most records, active means well fitted curve in the direction sought with a large enough effect; inconclusive means small, poorly fitted or top-dose-only effect, or another doubt; inactive means no such curve, though single readings can be large; an effect the other way counts as inactive or inconclusive.
# Legend:
# [1] = target: Glutathione peroxidase 1 (Homo sapiens) (UniProt P07203); assay: Primary qHTS Assay for Inhibitors of Recombinant Selenoprotein Glutathione Peroxidase 1 (GPX1) (AID 1845191); further: nearly all actives have a fitted effect of over 65% in size; further: potency means the concentration at half of the fitted maximal effect
# Outline: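 GR-coupled readout: NADPH consumption tracked by fluorescence, ex 340/em 450 nm, at t=0 and after 15 min at RT. Final mix 10 nM GPX1, 1 mM GSH, 0.5 mM CHP, 0.5 mM NADPH, 100 nM GR, 0.01% BSA, following 30 min enzyme–compound preincubation.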
# [2] = target: Phospholipid hydroperoxide glutathione peroxidase GPX4 (Homo sapiens) (UniProt P36969); assay: Primary qHTS Assay for Inhibitors of Recombinant Selenoprotein Glutathione Peroxidase 4 (GPX4) (AID 1845192); further: nearly all actives have a fitted effect of over 65% in size; further: potency means the concentration at half of the fitted maximal effect; on activity change, negative = inhibition: series mostly up to about 50 µM
# Outline: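 Steps: GPX4 plus compound, 30 min RT; add GR/GSH/NADPH master mix; start with cumene hydroperoxide; read 340/450 nm fluorescence at 0 and 15 min. Finals were 200 nM GPX4, 1 mM GSH, 0.5 mM CHP, 0.5 mM NADPH, 100 nM GR.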
# [3] = target: Luciferin 4-monooxygenase (Photinus pyralis) (UniProt P08659); assay: Primary firefly luciferase (FLuc) qHTS assay for identification of artifact compounds. (AID 1845220); further: nearly all actives have a fitted effect of over 60% in size; on activity change, negative = inhibition: series mostly up to about 54 µM
# Outline: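 D-luciferin and ATP (10 uM each, final) in Tris acetate buffer pH 7.6 were incubated with compounds for 15 min at room temperature. The reaction was started with 10 nM Photinus pyralis luciferase and luminescence read after 5 min. Percent inhibition was fitted to a 4-parameter Hill equation.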
# [4] = Primary fluorescence-based thiol-reactive (MSTI) qHTS assay for identification of artifact compounds. (AID 1845221); further: nearly all actives have a fitted effect of over 65% in size; further: potency means the concentration at half of the fitted maximal effect;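 on activity change, negative = thiol reactive: series mostly up to about 54 µM; thiol-reactive compounds lower the probe fluorescence signal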
# Outline: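 In PBS pH 7.4 with 2% DMSO, each compound met 4 uM MSTI for one hour at ambient temperature, shielded from light, before fluorescence detection.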
# [5] = system: Nanoluciferase (engineered Oplophorus gracilirostris luciferase); assay: Primary Nanoluciferase (NLuc) qHTS assay for identification of artifact compounds. (AID 1845222); further: series mostly up to about 54 µM
# Outline: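 Diluted conditioned medium from NLuc-expressing S16 cells treated with compounds for 15 min at room temperature, then Nano-Glo substrate added; luminescence read after 5 min. Percent inhibition versus no-enzyme and DMSO controls fitted to 4-parameter Hill equation.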
# [6] = Primary redox qHTS assay for identification of artifact compounds. (AID 1845223)
# Outline: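 Redox-cycling detection via DTT (250 uM final) oxidation coupled to Amplex Red (25 uM)/HRP (250 mU/mL) in HBSS. 15 min preincubation plus 30 min after DTT, room temperature. Ex/Em 525/598 nm; 4-parameter Hill fit against DMSO and 10 uM DA3003.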
# Sequence of Glutathione peroxidase 1 (Homo sapiens) (P07203 whole entry, looked up): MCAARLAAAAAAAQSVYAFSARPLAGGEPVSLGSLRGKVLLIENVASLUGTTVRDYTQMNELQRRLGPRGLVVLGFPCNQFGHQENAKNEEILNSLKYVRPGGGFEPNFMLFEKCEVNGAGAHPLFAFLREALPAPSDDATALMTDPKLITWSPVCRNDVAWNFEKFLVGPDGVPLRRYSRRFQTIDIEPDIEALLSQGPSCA
# Sequence of Phospholipid hydroperoxide glutathione peroxidase GPX4 (Homo sapiens) (P36969 whole entry, looked up): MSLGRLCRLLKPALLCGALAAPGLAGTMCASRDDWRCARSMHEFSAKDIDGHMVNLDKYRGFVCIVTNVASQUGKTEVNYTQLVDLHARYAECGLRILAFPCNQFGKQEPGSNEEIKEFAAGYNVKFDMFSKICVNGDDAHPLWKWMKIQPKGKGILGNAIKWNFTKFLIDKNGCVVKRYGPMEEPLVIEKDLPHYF
smiles,measurement,setting,value
COC1CC(=O)CCC(C)OC(=O)CC1O (stereo unspecified),Potency,[1],inactive
same,Potency,[2],inactive
same,Potency,[3],inactive
same,Potency,[4],inactive
same,Potency,[5],inactive
same,Potency,[6],inactive
CO[C@H]1C=C2C(CC[C@H](O[C@@H]3O[C@H](CO)[C@@H](O)[C@@H](O)[C@H]3O)C2(C)C)[C@]2(C)CC[C@]3(C)C([C@H](C)C(O)C(C=C(C)C)O[C@@H]4O[C@H](CO)[C@@H](O)[C@@H](O)[C@H]4O)CC[C@@]3(C)C12 (stereo partly specified),Potency,[1],inactive
same,Potency,[2],inactive
same,"activity change, negative = inhibition",[3],1.78% [at 11.6 µM]
same,"activity change, negative = thiol reactive",[4],133% [at 11.5 µM]
same,"activity, negative = inhibition",[5],4.54% [at 11.6 µM]
Cc1nn(C)c(COc2ccc(N3CCN(S(=O)(=O)N(C)C)CC3)cc2)c1-c1cccc2c(CCCOc3cccc4ccccc34)c(C(=O)O)n(CCN3CCOCC3)c12,Potency,[1],inactive
same,Potency,[2],inactive
same,Potency,[3],inactive
same,Potency,[4],inactive
same,Potency,[5],inactive
same,Potency,[6],inactive
COC1CC(OC2CCC3(C)C(=CCC4C3CCC3(C)C(C(C)O)CCC43O)C2)OC(C)C1OC1OC(C)C(OC2OC(COC3OC(COC4OC(CO)C(O)C(O)C4O)C(O)C(O)C3O)C(O)C(O)C2O)C(OC)C1O (stereo unspecified),Potency,[1],inactive
same,Potency,[2],inactive
same,outcome,[3],inactive [at 11.6 µM]
same,"activity change, negative = thiol reactive",[4],54% [at 11.5 µM]
same,"activity, negative = inhibition",[5],4.38% [at 11.6 µM]
CC(=O)O[C@@H]1C[C@]2(C)[C@@]3(CCC4[C@@]5(C)CC[C@H](O[C@@H]6O[C@H](C(=O)O)[C@@H](O)[C@H](O[C@@H]7O[C@H](CO)[C@H](O)[C@H](O)[C@H]7O[C@@H]7O[C@@H](C)[C@H](O)[C@@H](O)[C@H]7O[C@@H]7OC[C@](O)(CO)[C@H]7O)[C@H]6O[C@@H]6O[C@H](CO)[C@H](O)[C@H](O)[C@H]6O)C(C)(C)C5CC[C@]42C)O[C@@H](O)[C@]12C3CC(C)(C)[C@@H](OC(=O)/C=C/c1ccc(O)c(O)c1)[C@@H]2OC(=O)/C=C/c1ccccc1 (stereo partly specified),outcome,[1],inactive [at 9.52 µM]
same,"activity change, negative = inhibition",[2],-12% [at 9.73 µM]
same,outcome,[3],inactive [at 11.6 µM]
same,"activity change, negative = thiol reactive",[4],97% [at 11.5 µM]
same,"activity, negative = inhibition",[5],1.63% [at 11.6 µM]
CC(C)C1=CC2=CCC3[C@](C)(CCC[C@@]3(C)C(=O)O)C2CC1=O (stereo partly specified),Potency,[1],inactive
same,Potency,[2],inactive
same,Potency,[3],inactive
same,Potency,[4],inactive
same,Potency,[5],inactive
same,Potency,[6],inactive
Cc1nnc(C(C)C)n1C1CC2CCC(C1)N2CC[C@H](NC(=O)C1CCC(F)(F)CC1)c1ccccc1 (stereo partly specified),Potency,[1],inactive
same,Potency,[2],inactive
same,Potency,[3],inactive
same,Potency,[4],inactive
same,Potency,[5],inactive
CC1OC(OC2C(C)OC(OC3C(OC(=O)/C=C/c4ccc(O)cc4)C(CO)OC(OC4(COC(=O)/C=C/c5ccc(O)cc5)OC(CO)C(O)C4O)C3OC3OCC(O)(CO)C3O)C(O)C2O)C(O)C(O)C1O (stereo unspecified),Potency,[1],inactive
same,Potency,[2],inactive
same,"activity change, negative = inhibition",[3],-0.562% [at 11.6 µM]
same,"activity change, negative = thiol reactive",[4],1.76% [at 11.5 µM]
same,"activity, negative = inhibition",[5],0.249% [at 11.6 µM]
same,redox activity (% of DA3003),[6],-13.7% [at 11.5 µM]
CC1CCC2C(C)(C)C(O)CCC2(C)C12Cc1c(O)cc3c(c1O2)CN(C(CCC(N)=O)C(=O)O)C3=O (stereo unspecified),Potency,[1],inactive
same,Potency,[2],inactive
same,Potency,[3],inactive
same,Potency,[4],inactive
same,Potency,[5],inactive
C=C1CCC2C(OC(=O)C2(O)COC(C)=O)C2C(=C)C(O)CC12 (stereo unspecified),Potency,[1],inactive
same,Potency,[2],inactive
same,Potency,[3],inactive
same,Potency,[4],7.36 µM (active)
same,Potency,[5],inactive
same,Potency,[6],inactive
C[C@@H]1O[C@@H](OC[C@H]2O[C@@H](OCC3CCC4CC3C4(C)C)[C@H](O)[C@@H](O)[C@@H]2O)[C@H](O)[C@H](O)[C@H]1O (stereo partly specified),Potency,[1],inactive
same,Potency,[2],inactive
same,Potency,[3],inactive
same,Potency,[4],11.6 µM (active)
same,Potency,[5],inactive
same,Potency,[6],inactive
CC(C)C1=CC2=CCC3[C@](C)(CCC[C@@]3(C)C(=O)O)C2CC1O (stereo partly specified),Potency,[1],inactive
same,Potency,[2],inactive
same,Potency,[3],inactive
same,Potency,[4],inactive
same,Potency,[5],inactive
O=C(O)c1cc(O[C@@H]2O[C@H](CO[C@@H]3OC[C@@H](O)[C@H](O)[C@H]3O)[C@@H](O)[C@H](O)[C@H]2O)c2ccccc2c1O,Potency,[1],inactive
same,Potency,[2],inactive
same,Potency,[3],inactive
same,Potency,[4],3.67 µM (active)
same,Potency,[5],inactive
C=C1C(=O)O[C@H]2[C@H]1[C@@H](OC(=O)C(C)CO)C[C@@]1(C)[C@H](O)CCC(=O)[C@H]21 (stereo partly specified),Potency,[1],inactive
same,Potency,[2],inactive
same,Potency,[3],inactive
same,Potency,[4],inactive
same,Potency,[5],inactive
same,Potency,[6],inactive
CC/C=C\C[C@H]1C(=O)C=C[C@@H]1CCCCCCCC(=O)O,Potency,[1],inactive
same,Potency,[2],inactive
same,Potency,[3],inactive
same,Potency,[4],inactive
same,Potency,[5],inactive
C[C@@H]1C(=O)O[C@H]2[C@H]1CC[C@@]1(C)C(=O)C=C[C@](C)(O)[C@H]21,Potency,[1],inactive
same,Potency,[2],inactive
same,Potency,[3],inactive
same,Potency,[4],21.2 µM (active)
same,Potency,[5],inactive
same,Potency,[6],inactive
Cc1coc2c1CC1OC1(C)CCC1OC1(C)C2 (stereo unspecified),Potency,[1],inactive
same,Potency,[2],inactive
same,Potency,[3],inactive
same,Potency,[4],inactive
same,Potency,[5],inactive
same,Potency,[6],inactive
O=C1NCc2nc3ccccc3c(=O)n2C1Cc1c[nH]c2ccccc12 (stereo unspecified),Potency,[1],inactive
same,Potency,[2],inactive
same,Potency,[3],inactive
same,Potency,[4],inactive
same,Potency,[5],inactive
same,Potency,[6],inactive
C=C1CCC2(OC1)OC1CC3C4CC=C5CC(O)CC(O[C@@H]6OC[C@@H](O)[C@H](O)[C@H]6O)C5(C)C4CCC3(C)C1(O)C2C (stereo partly specified),Potency,[1],inactive
same,Potency,[2],inactive
same,Potency,[3],inactive
same,Potency,[4],inactive
same,Potency,[5],inactive
same,Potency,[6],inactive
CO/N=C(/C(=O)N[C@@H]1C(=O)N2C(C(=O)O)=C(CSC(=O)c3ccco3)CS[C@H]12)c1csc(N)n1,Potency,[1],8.06 µM (active) and 7.18 µM (active)
same,Potency,[2],7.08 µM (active)
same,Potency,[3],inactive
same,Potency,[4],inactive
same,Potency,[5],inactive
O=C1N(CC2CCCCN2)CCN1c1ccccc1 (stereo unspecified),Potency,[1],inactive
same,Potency,[2],inactive
same,Potency,[3],inactive
same,Potency,[4],inactive
same,Potency,[5],inactive
